Drawing on PubChem BioAssay, this text covers composite z-score and z-score for twelve molecules.

Activity calls are given as the source filed them.

Assay [1] concerns Wnt5a (protein binding on small-molecule microarray). In words: Wnt5a binders on small-molecule microarray, primary screen, biophysical, 635/667 nm fluorescence (AID 1142).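 Further: fluorescence read at 667 nm with signal to noise per printed feature.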 To be noted: 635 nm fluorescence, higher = more signal.
Assay [2] is described as follows: cell viability in Huh7 cells, primary screen, cytotoxicity control for HCV replication inhibitor project, CellTiter-Glo luminescence, basal, 48 h (AID 1143).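 Further: Huh7 hepatoma cells carrying a hepatitis C replication reporter with no stimulus; test concentration not given here.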 To be noted: Huh7 HCV replicon, higher = more signal, called active from +8 up or from −8 down.
A short description of assay [3]: CREB reporter modulators without forskolin, primary screen, cell-based, PC12, CRE-LacZ reporter, unstimulated (AID 1145). To be noted: no forskolin, luminescence, 4.5 h, higher = more signal, called active from +8 up or from −8 down.
Assay [4] in a line: CREB reporter modulators under forskolin, primary screen, cell-based, PC12, CRE-LacZ reporter, forskolin-stimulated (AID 1146).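 Further: PC12 cells with 6xCRE LacZ reporter stimulated by forskolin 10 µM; beta-galactosidase reporter signal reflecting CREB driven transcription.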 To be noted: luminescence, 4.5 h, higher = more signal, called active from +8 up or from −8 down.
Assay [5] deals with Streptavidin (Streptomyces avidinii) (UniProt P22629). Put plainly: streptavidin binders on small-molecule microarray, primary screen, artefact control for SMM compound annotation, biophysical, 635/667 nm fluorescence (AID 1147).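 Further: signal reflects streptavidin binding to arrayed compounds as a control protein.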 The following applies: streptavidin binding, higher = more signal.
A short description of assay [6]: small-molecule binders of probe aInhba, primary screen, biochemical, small-molecule microarray, 635/667 nm fluorescence (AID 1148).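 Further: score merges 667nm spot fluorescence with signal-to-noise for antibody binding to printed compounds.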 To be noted: higher = more signal.
Assay [7] addresses Torsin-1A (Homo sapiens) (UniProt O14656). In words: torsin A binders from cell lysate, primary screen, small-molecule microarray, wild-type, 635/667 nm (AID 1149). The following applies: COS7 hTOR1A-WT lysate, 635 nm fluorescence, higher = more signal.
The target is the same in assay [8]. Put plainly: small-molecule binders of mutant TOR1A in lysate, primary screen, cell lysate, small-molecule microarray, COS7 lysate, 635/667 nm fluorescence (AID 1150).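 Further: score pools 667 nm emission and signal to noise measuring lysate protein binding.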 To be noted: COS7 hTOR1A mutant lysate, 635 nm fluorescence, higher = more signal.
Assay [9] relates to Sonic hedgehog protein (Shh). In words: small-molecule binders of Shh protein, primary screen, biochemical, small-molecule microarray, 635/667 nm fluorescence (AID 1151).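 Further: Shh protein binding to compounds spotted on small-molecule microarray slides; score combines spot fluorescence intensity with signal-to-noise across triplicate slides.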 The following applies: small-molecule microarray binding, 635 nm fluorescence; higher = more signal.

Torsin-1A (Homo sapiens), sequence (O14656 whole entry, looked up): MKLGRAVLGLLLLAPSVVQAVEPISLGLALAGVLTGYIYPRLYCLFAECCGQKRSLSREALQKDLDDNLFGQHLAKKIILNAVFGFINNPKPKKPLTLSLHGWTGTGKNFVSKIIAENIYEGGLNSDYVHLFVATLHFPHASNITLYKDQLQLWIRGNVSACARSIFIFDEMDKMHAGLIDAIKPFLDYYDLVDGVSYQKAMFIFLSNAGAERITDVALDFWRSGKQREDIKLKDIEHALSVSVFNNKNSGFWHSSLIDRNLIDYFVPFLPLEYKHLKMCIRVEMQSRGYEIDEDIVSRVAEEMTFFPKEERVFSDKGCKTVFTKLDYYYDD
Streptavidin (Streptomyces avidinii), sequence (P22629 whole entry, looked up): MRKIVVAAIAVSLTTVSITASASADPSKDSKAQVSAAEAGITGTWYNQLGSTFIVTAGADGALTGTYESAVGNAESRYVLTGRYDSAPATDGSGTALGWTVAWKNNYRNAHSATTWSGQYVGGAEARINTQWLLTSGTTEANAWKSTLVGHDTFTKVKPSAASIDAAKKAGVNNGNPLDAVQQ

`CC(C)(C)OC(=O)CC[C@@]1(C(=O)NCc2ccccc2)N=C(c2ccc(OCCCO)cc2)O[C@@H]1c1ccccc1`: the composite z-score is 0.337 in [1]; 1.41 in [5]; 0.346 in assay [6]; 0.461 in assay [7]; 1.04 in assay [8]; -0.282 in [9]. For the same molecule, the figures for the z-score in [2], in assay [3] and in assay [4] were -4.58 (inactive), 0.573 (inactive) and -2.42 (inactive), respectively.
As to `COCCOC(=O)N1C(=O)[C@@]2(c3ccccc31)[C@H](C(=O)N1CCc3cc(OC)c(OC)cc3C1)[C@H]1C(=O)O[C@H](c3ccccc3)[C@H](c3ccccc3)N1[C@@H]2c1ccccc1OCCO`, the composite z-score in [1] was found to be 0.0374; in assay [5], 0.686; in assay [6] it was 0.0228; in [7], 0.435; in assay [8], 0.243; in [9], 1.38. In addition, the z-score in assay [2] was -3.27 (inactive); in assay [3] it was -0.183 (inactive); in [4] it was -1.12 (inactive).
Take `COCC(=C=CC[C@H](O)c1ccc(OCCO)cc1)C[C@H](O)c1ccccn1`: the composite z-score was -0.0253 in [1]; -0.65 in assay [5]; -0.018 in [6]; -0.353 in [7]; 0.904 in assay [8]; 1.05 in assay [9]. Besides, the figures for the z-score in [2], in assay [3] and in assay [4] were -0.23 (inactive), 3.18 (inactive) and -1.44 (inactive), respectively.
For `C=CC[C@]1(C(=O)O)N=C(c2ccc(OCCCO)cc2)O[C@H]1c1ccccc1`, the composite z-score is -0.0903 in [1]; 0.0596 in assay [5]; -0.0471 in assay [6]; -0.753 in [7]; -0.0649 in assay [8]; -0.712 in [9]. Further, the z-score is -0.551 (inactive) in assay [2], 1.38 (inactive) in assay [3] and -1.04 (inactive) in assay [4].
Consider `CCN1C(C)=C(C(=O)OC)[C@@H](c2ccccc2)N2C(=O)[C@](O)(C(=O)OC)[C@@H](c3ccccc3)C(C(C)=O)=C12`, for which the composite z-score in [1] was 0.223; in assay [5], -0.0371; in [6] it was -0.177; in assay [7], 0.142; in assay [8], 0.355; in assay [9], 1.75. Also, the z-score in assay [2] is -5.29 (inactive); in assay [3] it was 0.106 (inactive); in [4], -1.04 (inactive).
With `CC(C)(C)OC(=O)CC[C@]1(C(=O)NCCN2CCOCC2)N=C(c2ccc(OCCCO)cc2)O[C@H]1c1ccccc1CN=[N+]=[N-]`, the composite z-score is 0.358 in assay [1]; 0.225 in [5]; 0.0386 in [6]; 0.474 in [7]; 1.06 in [8]; -0.577 in [9]. Besides, the figures for the z-score in assay [2], in assay [3] and in assay [4] were -1.11 (inactive), 1.57 (inactive) and -1.79 (inactive), respectively.
For `O=C(CS)NCCCCCNC(=O)[C@H]1C[C@H]2C(=O)N3CCC[C@H]3C(=O)N2[C@H]1c1ccc(O)cc1`, the composite z-score in assay [1] is 0.143; in assay [5] it was -1.13; in [6], -0.024; in [7], -0.159; in assay [8], 0.0883; in [9], 1.63. Further, the values for the z-score in [2], in assay [3] and in [4] were -0.564 (inactive), -0.528 (inactive) and -1.59 (inactive), respectively.
As for `C=C(COC)/C(=C/C[C@@H](OC(=O)c1ccncc1)c1ccc(OCCO)cc1)c1cc(C(=O)OC)ccc1OC`, the composite z-score was found to be 0.147 in assay [1]; 1.14 in [5]; 0.0212 in assay [6]; 1.06 in [7]; 0.838 in [8]; 0.811 in assay [9]. For the same molecule, the z-score was -2.43 (inactive) in assay [2], 9.09 (active) in assay [3] and -2.02 (inactive) in assay [4].
On to `C=C[C@H](OC)[C@@H](OC(=O)Nc1ccc(SC)cc1)c1ccc(OC)c(O)c1`, for which the composite z-score was -0.29 in assay [1]; -1.28 in [5]; -0.128 in assay [6]; -0.678 in assay [7]; 0.157 in assay [8]; 0.417 in assay [9]. Further, the values for the z-score in assay [2], in assay [3] and in assay [4] were -0.0203 (inactive), -0.113 (inactive) and -1.26 (inactive), respectively.
`O=C(CS)NCCCCCNC(=O)[C@H]1C[C@H]2C(=O)N[C@@H](Cc3ccccc3)C(=O)N2[C@H]1c1ccc(O)cc1`: the composite z-score in assay [1] was 0.252; in [5], 0.0842; in assay [6], 0.0018; in assay [7] it was 1.04; in assay [8], 0.746; in [9], 2.09. Moreover, the z-score is -0.164 (inactive) in assay [2], -0.809 (inactive) in [3] and -0.819 (inactive) in assay [4].
`COC(=O)C[C@H]1O[C@]2(C(=O)N(C)c3ccccc32)[C@@H](C)[C@@H]1[Si](C)(C)c1ccc(OC)cc1`: the composite z-score stood at 0.259 in assay [1]; 0.781 in assay [5]; 0.138 in assay [6]; 0.639 in assay [7]; 0.236 in assay [8]; 0.661 in [9]. Besides, the z-score in assay [2] was -4.23 (inactive); in assay [3], 2.23 (inactive); in assay [4], -1.58 (inactive).
Regarding `C/C(=N\O)C(=O)NCCCCCNC(=O)OCc1ccccc1`, the composite z-score is 0.321 in assay [1]; 1.24 in assay [5]; -0.0471 in [6]; 0.228 in assay [7]; 0.173 in [8]; 0.371 in assay [9]. Moreover, the z-score was -0.564 (inactive) in assay [2], 1.67 (inactive) in assay [3] and -1.47 (inactive) in assay [4].
